Experimental data published in the supplement of paper PMC6555819.

Key:
Experiment in all cases: PBM binding z-score (relative to random genomic background probes); higher = stronger binding; sequences stand for … in GC…GCGATTGACAGCGTAGAATGAAGG
[1] = tested on: PPARg:RXRa DBDmut IVT, anti-RXR (DBD mutation: RXRa K156A/R161A, NR concentration 270 nM, RXRa partner concentration 90 nM)
Summary of the method: (§1)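 On custom Agilent 4×180K arrays, double-stranded probes with 34-nt variable regions carried direct-repeat seeds, single-nucleotide variants, half-site ablations or random human genomic background. Ligand-free nuclear receptor dimers were applied for 1 h, and binding was read with antibodies against each partner (one per run). Binding z-scores come from regression-normalized fluorescence, with the random background probes as reference.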

[2] = tested on: PPARg:RXRa IVT, anti-PPARg (NR concentration 270 nM, RXRa partner concentration 90 nM)
Summary of the method: as §1

[3] = tested on: PPARg DBDmut:RXRa IVT, anti-PPARg (DBD mutation: PPARg1 K132A/R137A, NR concentration 270 nM, RXRa partner concentration 90 nM)
Summary of the method: as §1

[4] = tested on: PPARg DBDmut IVT, anti-PPARg (DBD mutation: PPARg1 K132A/R137A, NR concentration 270 nM)
Summary of the method: as §1

[5] = tested on: PPARg homodimer (NR concentration 180 nM)
Summary of the method: as §1

[6] = tested on: PXR:RXRa (NR concentration 270 nM, RXRa partner concentration 90 nM)
Summary of the method: as §1

[7] = tested on: PXR homodimer (NR concentration 270 nM)
Summary of the method: as §1

[8] = tested on: RARa:RXR (NR concentration 270 nM, RXRa partner concentration 90 nM)
Summary of the method: as §1

[9] = tested on: RARa homodimer (NR concentration 270 nM)
Summary of the method: as §1

[10] = tested on: RARb:RXRa (NR concentration 270 nM, RXRa partner concentration 90 nM)
Summary of the method: as §1

[11] = tested on: RARb homodimer (NR concentration 270 nM)
Summary of the method: as §1

[12] = tested on: RARg:RXRa (NR concentration 270 nM, RXRa partner concentration 90 nM)
Summary of the method: as §1

[13] = tested on: RARg homodimer (NR concentration 270 nM)
Summary of the method: as §1

[14] = tested on: RXRa DBDmut IVT, anti-RXR (DBD mutation: RXRa K156A/R161A, NR concentration 90 nM)
Summary of the method: as §1

[15] = tested on: RXRa homodimer (NR concentration 180 nM)
Summary of the method: as §1

[16] = tested on: THRa:RXRa (NR concentration 90 nM, RXRa partner concentration 90 nM)
Summary of the method: as §1

[17] = tested on: THRa homodimer (NR concentration 90 nM)
Summary of the method: as §1

[18] = tested on: VDR:RXRa (NR concentration 270 nM, RXRa partner concentration 90 nM)
Summary of the method: as §1

[19] = tested on: VDR homodimer (NR concentration 270 nM)
Summary of the method: as §1

Row | Sequence | PBM binding z-score [1] | PBM binding z-score [2] | PBM binding z-score [3] | PBM binding z-score [4] | PBM binding z-score [5] | PBM binding z-score [6] | PBM binding z-score [7] | PBM binding z-score [8] | PBM binding z-score [9] | PBM binding z-score [10] | PBM binding z-score [11] | PBM binding z-score [12] | PBM binding z-score [13] | PBM binding z-score [14] | PBM binding z-score [15] | PBM binding z-score [16] | PBM binding z-score [17] | PBM binding z-score [18] | PBM binding z-score [19]
1 | CATACAGGGTCAGCTAGACCAGAGTAGGGACGGC | 1.02 | 2.59 | 1.26 | 0.0987 | 1.43 | 2.03 | -0.458 | 3.16 | 0.685 | 4.07 | 2.81 | 4.53 | 4.93 | 1.59 | 4.3 | 2.83 | 0.733 | 2.52 | 0.573
2 | CCTTACGGGTCACTCCAGCTTATAGCATCGGAGT | 2.73 | 2.95 | 0.84 | 0.0391 | 1.95 | 2.52 | 0.285 | 3.54 | 0.557 | 3.56 | 2.64 | 4.1 | 4.22 | 1.69 | 3.9 | 2.22 | -0.158 | 2.73 | 0.747
3 | CATACAGTGTCAGCTAGGCCAGAGTAGGGACGGC | -0.0696 | 0.608 | 0.171 | -0.0038 | -0.0558 | -0.453 | -0.457 | -0.228 | 0.038 | 1.04 | 0.245 | 0.397 | 0.832 | -0.017 | 0.0865 | 0.027 | 0.00703 | -0.152 | -0.455
4 | ACTTACGGGTCAACGAGGCTATAGCACGCGTATA | 3.07 | 3.98 | 0.121 | 1.38 | 1.92 | 3.59 | 0.421 | 4.16 | 0.515 | 4.01 | 3.07 | 5.01 | 4.51 | 2.15 | 5.06 | 3.35 | 0.239 | 6.74 | 1.55
5 | TCTGCTAGGTCAGTTGTTCAGCTAACGAGCTGCC | 2.38 | 2.46 | -0.0117 | 0.257 | -0.0463 | 0.0123 | -1.04 | 0.419 | -1.19 | 3.15 | 2.19 | 2.19 | 3.35 | 0.434 | 0.641 | 1.25 | 0.158 | -0.272 | -0.531
6 | CCAGACAGGTGAAAGATAACTCAGTCTGGTACGC | 1.22 | 0.571 | -0.176 | -0.498 | 0.844 | -0.0544 | 0.127 | 0.381 | 0.87 | 0.534 | 0.244 | 0.614 | 0.6 | 0.193 | 0.775 | 0.125 | -0.296 | 0.17 | 0.339
7 | TCTCGGAGGACACGAAAGGTCAGAGCCCGACATC | 1.33 | 1.82 | -0.244 | -0.279 | 3.83 | 3.99 | 0.732 | 4.46 | 1.38 | 4.29 | 4.82 | 4.91 | 5.5 | 0.988 | 3.95 | 3.67 | 1.25 | 3.26 | 1.26
8 | TCTTATAGGTAAAGGTGAAAGTCGAACGATATGA | 3.92 | 3.7 | 2 | 1.77 | 1.61 | 1.11 | 0.648 | 1.96 | 1.18 | 2.21 | 1.59 | 1.84 | 1.45 | 1.1 | 2.43 | 1.39 | 0.153 | 1.25 | 0.315
9 | CGTCAATGTTCAAGGTAACGTAACAGAAAGCAGC | -0.165 | 0.397 | 0.371 | 0.433 | 0.235 | 0.00739 | -0.0049 | -0.00308 | 0.0887 | 0.375 | -0.0496 | 0.0962 | 0.453 | 0.148 | 0.198 | 1.56 | 1.19 | 0.0627 | 0.0285
10 | TTACCAAGGTGAGCTGAGGTCGCTGATCCAACTC | 1.38 | 1.87 | -1.62 | -0.0566 | -0.197 | 3.58 | -0.341 | 1.5 | -1.47 | 1.95 | 1.76 | 1.33 | 1.22 | -0.393 | 1.2 | 4.95 | 2.17 | 2.9 | 0.556
11 | ACTAGCAGGCCAAGTTTGCGTCACTCAAACAAAG | 0.769 | 0.225 | 0.102 | -0.27 | -0.265 | -0.294 | -0.479 | -0.264 | -0.243 | 0.486 | 0.00722 | -0.201 | -0.0389 | 0.079 | -0.299 | -0.253 | -0.635 | -0.321 | 0.0311
12 | GGAACGAGGGCAATCGAGTTGATAGCATGGCGAT | 3.45 | 2.82 | -0.0288 | -1.1 | -0.25 | 3.29 | 0.305 | 0.677 | -0.463 | 1.6 | 0.554 | 1.14 | 1.22 | 1.84 | 0.638 | 2.64 | -0.649 | 3.11 | 1.87
13 | CCGACTGGCGCAGAAAGGTTACCATACCATCCGG | -0.18 | -0.419 | -0.533 | -1.05 | 0.499 | 0.354 | -0.51 | 1.14 | -0.466 | 1.35 | 1.78 | 0.821 | 0.575 | -0.469 | 1.66 | 1.05 | -0.286 | 0.29 | -0.331
